Most compounds without a hit are left out; they make up all but 2.8% or so of the library.
MITF TRPM1 HTS: increases MITF-driven TRPM1 promoter luciferase signal; AID 588334; SK-MEL-5 TRPM1-promoter luciferase, 24 h; % of positive control, neutral wells = 0; 300,000 tested, 0.75% active; activation, % at 12.5 µM;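 active means mean activation of at least 80% with every replicate also reaching 80%; inconclusive means mean reaches 80% but some replicate falls short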;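 further: 0% = neutral control wells and 100% = parthenolide positive control wells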
esBAF inh: SWI/SNF esBAF complex inhibition. mouse ES cells, Bmi1-luciferase knock-in reporter, 24 h; 100% = twice the neutral-well signal. reporter increase, % at 12.5 µM. 350,000 tested, 2% active; in the data active means activation above about 40%; inconclusive means no clear call, values can overlap the other calls;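 further: 0% = median of the plate's neutral control wells and 100% = double that signal; a rise in the Bmi1 reporter signal indicates esBAF inhibition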
FXN GAA850 act: increases GAA850 frataxin promoter reporter activity | activation, % at 6 µM | AID 540364 | 360,000 tested, 0.56% active | HEK293 lucGAA850 FXN promoter luciferase reporter, 24 h; percent of 10 µM SAHA response;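 active means activation above the average of all compounds screened plus 3 SD, cutoff fixed separately per campaign, cut at about 7.5% in these data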;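 further: 0% = DMSO wells and 100% = 10 µM SAHA wells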
Wnt bcat act: activators of Wnt/beta-catenin signaling | Wnt/beta-catenin reporter cell assay, activator, plate reader | activation, % at 9.35 µM | 300,000 tested, 1.2% active; in the data active means activation above about 30%, passing the limit was not always enough; inconclusive means no clear call, values can overlap the other calls;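 further: 0% = neutral control wells and 100% = positive control wells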
An asterisk follows results filed as active; ! = not confirmed by another sample.

How did CC(=NC1CCCCC1)c1ccc(O)cc1O do in these assays?
esBAF inh: 14; FXN GAA850 act: -1; Wnt bcat act: 0

Results for COc1ccc(NC(=O)NCCC2=CCCCC2)cc1 ?
MITF TRPM1 HTS: 56; FXN GAA850 act: 4; Wnt bcat act: 52*

How did C[C@H](O)C#Cc1ccc2c(c1)O[C@H](CN(C)C(=O)CN(C)C)[C@H](C)CN([C@@H](C)CO)S2(=O)=O do in these assays?
esBAF inh: -1

What do the screens show for `COc1ccc(-c2cc(-c3ccccc3)c(C#N)c(S(C)=O)n2)cc1` (configuration not stated)?
MITF TRPM1 HTS: -68; esBAF inh: -1; FXN GAA850 act: -10; Wnt bcat act: -26

How did C[C@@H]1CCCCO[C@H](CN(C)C(=O)Cc2ccccc2)[C@@H](C)CN([C@@H](C)CO)C(=O)c2cc(NC(=O)Cc3ccccc3)ccc2O1 do in these assays?
esBAF inh: 2

What do the screens show for `COc1ccc(C2=Nn3c(nnc3-c3ccccc3OC)SC2)cc1OC`?
esBAF inh: -7; FXN GAA850 act: 7

Results for COc1ccc(OC)c(NC(=O)Nc2ccc(Cl)cc2)c1 ?
MITF TRPM1 HTS: 34; esBAF inh: 9; FXN GAA850 act: 1

Results for CCN=C1S/C(=C\c2ccc(-c3cccc(C(=O)O)c3)o2)C(=O)N1CC ?
MITF TRPM1 HTS: 68; FXN GAA850 act: 8.4*

How did Cc1ccc(C2=N/C(=C\N(C)C)C(=O)O2)cc1 do in these assays?
MITF TRPM1 HTS: 94*; esBAF inh: 29; FXN GAA850 act: 4

How did Cc1ccc(C(=O)COC(=O)c2cccs2)cc1 do in these assays?
MITF TRPM1 HTS: 57; FXN GAA850 act: 2; Wnt bcat act: 52*

Results for C[C@H](CO)N1C[C@H](C)[C@H](CN(C)C(=O)Nc2ccc3c(c2)OCO3)OCCCC[C@H](C)Oc2ccc(NS(=O)(=O)c3cccs3)cc2C1=O ?
esBAF inh: 23

Results for O=C(Nc1ccc(F)cc1)N1CCc2ccccc2C1 ?
MITF TRPM1 HTS: 42; FXN GAA850 act: 2; Wnt bcat act: 57*

How did CC(=O)Nc1ccc2c(c1)ncn2C do in these assays?
FXN GAA850 act: -2; Wnt bcat act: -4

How did CCOC(=O)c1ccc(CSc2nnc(N)s2)cc1 do in these assays?
esBAF inh: 48*; FXN GAA850 act: 5

What do the screens show for `O=C(Nc1ccc(-c2nc3cccnc3s2)cc1)c1cccnc1Cl`?
MITF TRPM1 HTS: 54; esBAF inh: -7; FXN GAA850 act: 2; Wnt bcat act: 38*

What do the screens show for `O=C(C[C@H]1C=C[C@@H](NC(=O)CN2CCOCC2)[C@H](CO)O1)NCCc1ccccc1`?
esBAF inh: -4

How did CN(C)c1ccc(C(=O)OCC(=O)N2CCCCCC2)cc1 do in these assays?
MITF TRPM1 HTS: 64; esBAF inh: 47*; FXN GAA850 act: 3; Wnt bcat act: -2

How did Cc1nc2ncccn2c1-c1csc(Nc2ccccc2)n1 do in these assays?
MITF TRPM1 HTS: -5; FXN GAA850 act: 1; Wnt bcat act: -1

How did O=C(O)c1ccc(Nc2nc(-c3cccnc3)cs2)cc1 do in these assays?
MITF TRPM1 HTS: 17; esBAF inh: inconclusive; FXN GAA850 act: 4; Wnt bcat act: 26

How did Cn1c(/C=C/c2ccccc2[N+](=O)[O-])nc2ccccc2c1=O do in these assays?
esBAF inh: 25; FXN GAA850 act: 6; Wnt bcat act: -1

How did Cc1noc(C)c1S(=O)(=O)Nc1ccc2c(c1)C(=O)N([C@@H](C)CO)C[C@@H](C)[C@@H](CN(C)S(=O)(=O)c1c(C)noc1C)O2 do in these assays?
esBAF inh: -6

How did CCc1ccc(OCC(=O)N2CCc3ccccc32)cc1 do in these assays?
MITF TRPM1 HTS: 61; esBAF inh: 47*; FXN GAA850 act: 5; Wnt bcat act: 28

How did CCN(C(=O)c1cc2c(=O)n3ccccc3nc2s1)C1CCCCC1 do in these assays?
MITF TRPM1 HTS: 36; esBAF inh: 58*; FXN GAA850 act: 3; Wnt bcat act: 10

Results for COc1ccc(S(=O)(=O)Nc2cccc(-c3ccc(N4CCCCCC4)nn3)c2)cc1OC ?
MITF TRPM1 HTS: 36; esBAF inh: 19; FXN GAA850 act: 2; Wnt bcat act: 1

How did COCC#Cc1ccc2c(c1)O[C@@H](CN(C)C(=O)Nc1ccccc1F)[C@H](C)CN([C@@H](C)CO)S2(=O)=O do in these assays?
esBAF inh: -2

How did CCc1ccc(NC(=O)CCc2nnc3ccc(N4CCCC4)nn23)cc1 do in these assays?
MITF TRPM1 HTS: 5; esBAF inh: 3; FXN GAA850 act: -4; Wnt bcat act: 4

What do the screens show for `O=C(NCCc1ccccc1)c1ccc(Br)o1`?
MITF TRPM1 HTS: inconclusive; esBAF inh: 49*; FXN GAA850 act: 2; Wnt bcat act: 25

How did CCCCOc1ccc(-c2ncc(Cl)cn2)cc1 do in these assays?
MITF TRPM1 HTS: 105*; esBAF inh: 86*; FXN GAA850 act: 4; Wnt bcat act: -2

Results for C=CCn1c(=O)c(C(=O)Nc2ccccc2S(N)(=O)=O)c(O)c2ccccc21 ?
MITF TRPM1 HTS: 72; esBAF inh: 65*; FXN GAA850 act: 6; Wnt bcat act: 7

Results for COc1cccc(CNC(=O)C[C@H]2C=C[C@H](NC(=O)C3CCC3)[C@H](CO)O2)c1 ?
esBAF inh: 2

What do the screens show for `O=C(Nc1cccc(Cl)c1)N1C[C@@H]2[C@H](c3ccccc31)[C@H](CO)N2C(=O)c1cccnc1`?
esBAF inh: 0

What do the screens show for `COc1ccc(Nc2ccnc(Nc3ccc(OC)cc3)n2)cc1`?
MITF TRPM1 HTS: 25; FXN GAA850 act: 1; Wnt bcat act: 48*

How did Cc1noc(C)c1NC(=O)Nc1cccc2c1O[C@H](CN(C)Cc1ccc(C(F)(F)F)cc1)[C@H](C)CN([C@@H](C)CO)C2=O do in these assays?
esBAF inh: -4

What do the screens show for `CCOC(=O)c1cc(-c2ccccc2)sc1NC(=O)CC`?
MITF TRPM1 HTS: 1; FXN GAA850 act: -1; Wnt bcat act: 8

What do the screens show for `COc1cc2c(cc1NC(=O)c1ccc3c(c1)OCO3)oc1ccccc12`?
MITF TRPM1 HTS: 66; esBAF inh: 47*; FXN GAA850 act: 2; Wnt bcat act: 22

What do the screens show for `C/C(N)=C(/C#N)C(=O)CSc1nnc(Nc2cccc(C)c2C)s1`?
MITF TRPM1 HTS: 45; esBAF inh: 86*!; FXN GAA850 act: 3; Wnt bcat act: 14

Results for Cc1ccnc(NC(=O)Nc2ccc(F)cc2)c1 ?
MITF TRPM1 HTS: 42; FXN GAA850 act: 4

How did C[C@@H]1CCCCO[C@H](CN(C)Cc2ccc(C(=O)O)cc2)[C@@H](C)CN([C@@H](C)CO)C(=O)c2cc(NC(=O)CCC(F)(F)F)ccc2O1 do in these assays?
esBAF inh: -10

Results for O=[N+]([O-])c1ccc(Cl)c(NC(=S)N2CCCC2)c1 ?
MITF TRPM1 HTS: 33; esBAF inh: 52*; FXN GAA850 act: 0; Wnt bcat act: 3

Source: PubChem BioAssay
